Data taken from PubChem BioAssay (NCI).
The panel holds about 79,000 compounds, 15% with a hit somewhere; the sample as a whole holds those more often. A number with no mark means an inactive call. Active and inactive are the calls of the source. No stated cut-off is given here; in the data, active means growth inhibition above about 70%; inactive means the rest.

Assay: NCI Yeast Anticancer Drug Screen. Data for the wt2 strain (AID 169);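 further: 0% = growth of vehicle-treated yeast cultures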
Settings: S. cerevisiae wt2 strain growth inhibition; at 100.0 µM; hits give high values
How it was run: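 Genetically defined yeast strains from a DNA-repair/cell-cycle panel were used. Compound-exposed yeast growth was measured, and the inhibition was calculated relative to vehicle treatment.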

| SMILES | growth inhibition |
| --- | --- |
| CCN(CC)CC[n+]1ccc2c(C)c3[nH]c4ccc(O)cc4c3c(C)c2c1 | 26% |
| O=[n+]1c2ccc(Cl)cc2n([O-])c2ccc(Cl)cc21 | 10% |
| CCOP(=O)(OCC)C(Cc1ccccc1)N=C(c1ccccc1)c1ccccc1 (stereo not drawn) | 98% (active) |
| CC[C@@]1(O)C(=O)OCc2c1cc1n(c2=O)Cc2cc3c(N)cccc3nc2-1 | -16% |
| COC1C=COC2(C)Oc3c(C)c(O)c4c(c3C2=O)/C(=N/C2CCC(O)OC2C)C=C(NC(=O)/C(C)=C\C(=O)C2CC2C(O)C(C)C(O)C(C)C(OC(C)=O)C1C)C4=O (stereo not drawn) | 94% (active) |
| COc1cc2c(c(OC)c1OC)-c1c(cc3c(c1OC)OCO3)CC(C)C(C)(O)C2OC(=O)c1ccccc1 (stereo not drawn) | 93% (active) |
| O=c1ssc2ncccc12 | 98% (active) |
| O=C1C2C(C(=O)N1c1ccc(OCc3ccccc3)cc1)C1c3ccccc3C2C2CCCCN21 (stereo not drawn) | 94% (active) |
| COc1ccc(-c2cn(-c3ccc(I)cc3)c3ncnc(N)c23)cc1 | -8% |
| CCOC(=O)C(NC(=O)c1ccccc1)(N1CCN(c2cc3c(cc2F)c(=O)c(C(=O)O)cn3C2CC2)CC1)C(F)(F)F (stereo not drawn) | 1% |
| C/C(=N\O)C1CC2C=C(C#N)C1N(Cc1ccccc1)C2 (stereo not drawn) | -2% |
| CC/C(=C(\c1ccccc1)c1ccc(OCCN(C)C)cc1)c1ccccc1 | 97% (active) |
| COc1ccccc1N=NC(C(=O)c1ccccc1)C(=O)c1ccccc1 | 97% (active) |
| CC(O)C(O)C(O)C(/C=N\Nc1ccccc1)=N/Nc1ccccc1 (stereo not drawn) | 99% (active) |
| COc1ccc(/C=C2\SC(=S)N(/C=C/c3nc4ccccc4[nH]c3=O)C2=O)cc1OC | 94% (active) |
| N#CN=Nc1cc(Cl)c(N=NC#N)cc1Cl | 30% |
| Cc1ccc(S(=O)(=O)Oc2cc(Cl)c(Cl)cc2Cl)cc1 | -8% |
| c1ccc2c(c1)Oc1cccc3cccc-2c13 | 36% |
| O=C(c1ccc(Cl)cc1Cl)C(Cl)Cl | 98% (active) |
| CC(C)C1=CCC2C(=C1)CCC1C(C)(C(=O)O)CCCC21C (stereo not drawn) (tested in a mixture with another compound) | 93% (active) |

| SMILES | growth inhibition |
| --- | --- |
| COc1cc(/C=C2\CCc3ccccc3C2=O)cc(OC)c1OC | 79% (active) |
| CC(=O)[O][Bi]([c]1ccccc1)[c]1ccccc1 | 96% (active) |
| S=C(N/N=C/c1ccccn1)Nc1ccc(Cl)cc1 | 39% |
| COc1cc(CC2CC(c3ccc4c(c3)OCO4)OC2=O)cc(OC)c1OC (stereo not drawn) | 0% |
| CNC1C(OC2C(OC3C(O)C(O)C(N=C(N)N)C(O)C3N=C(N)N)OC(C)C2(O)CO)OC(CO)C(O)C1O (stereo not drawn) | -6% |
| NNC(=O)CCc1ccc2ccc3ccccc3c2c1 | 32% |
| Oc1ccc2ccccc2c1C(c1ccc(Cl)cc1)c1c(O)ccc2ccccc12 | 80% (active) |
| CCCCN(CCCC)CCSc1ccc(Cl)cc1 | 97% (active) |
| CCC(C)COC(=O)c1ccc(N=Cc2ccc(C=Nc3ccc(C(=O)OCC(C)CC)cc3)cc2)cc1 (stereo not drawn) | 5% |
| CC1(C)C(=O)OC(n2cc(F)c(=O)[nH]c2=O)C1=O (stereo not drawn) | 51% |
| O=[N+]([O-])CC(SCc1ccccc1)c1ccc2c(c1)OCO2 (stereo not drawn) | 97% (active) |
| COc1cc2c(cc1[N+](=O)[O-])C(=O)C(Br)(Br)CCC2 | 95% (active) |
| OCC1OC(OCC(O)C(O)C(O)C(/C=N/Nc2ccccc2)=N/Nc2ccccc2)C(O)C(O)C1O (stereo not drawn) | 17% |
| COc1ccc(N=C2C(=O)Nc3ccc(Br)cc32)cc1 | 11% |
| Cn1c(=O)c2ccccc2c2ccccc21 | 50% |
| CC[n+]1ccc2c(C)c3[nH]c4ccc(O)cc4c3c(C)c2c1 | 13% |
| CC(=O)ON1C(=O)c2cccc3cccc(c23)C1=O | 99% (active) |
| COc1ccc2ccc3ccccc3c2c1C=O | 77% (active) |
| OC1CCCc2c1cc1ccc3cccc4ccc2c1c34 (stereo not drawn) | 94% (active) |

Assay: NCI Yeast Anticancer Drug Screen. Data for the mlh1 strain (AID 171);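 further: 0% = growth of vehicle-treated control cultures of the same strain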
Settings: S. cerevisiae mlh1 strain growth inhibition; at 1.2 µM; hits give high values
How it was run: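 Here the genetically defined yeast mutant is grown with each compound, and the extent to which its growth falls below that of vehicle-exposed cells is reported.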

| SMILES | growth inhibition [%] |
| --- | --- |
| CCN(CC)CC[n+]1ccc2c(C)c3[nH]c4ccc(O)cc4c3c(C)c2c1 | -4 |
| O=[n+]1c2ccc(Cl)cc2n([O-])c2ccc(Cl)cc21 | -1 |
| CCOP(=O)(OCC)C(Cc1ccccc1)N=C(c1ccccc1)c1ccccc1 (stereo not drawn) | 1 |
| CC[C@@]1(O)C(=O)OCc2c1cc1n(c2=O)Cc2cc3c(N)cccc3nc2-1 | 1 |
| COC1C=COC2(C)Oc3c(C)c(O)c4c(c3C2=O)/C(=N/C2CCC(O)OC2C)C=C(NC(=O)/C(C)=C\C(=O)C2CC2C(O)C(C)C(O)C(C)C(OC(C)=O)C1C)C4=O (stereo not drawn) | 3 |
| COc1cc2c(c(OC)c1OC)-c1c(cc3c(c1OC)OCO3)CC(C)C(C)(O)C2OC(=O)c1ccccc1 (stereo not drawn) | -13 |
| O=c1ssc2ncccc12 | 9 |
| O=C1C2C(C(=O)N1c1ccc(OCc3ccccc3)cc1)C1c3ccccc3C2C2CCCCN21 (stereo not drawn) | 1 |
| COc1ccc(-c2cn(-c3ccc(I)cc3)c3ncnc(N)c23)cc1 | -2 |
| CCOC(=O)C(NC(=O)c1ccccc1)(N1CCN(c2cc3c(cc2F)c(=O)c(C(=O)O)cn3C2CC2)CC1)C(F)(F)F (stereo not drawn) | -1 |
| C/C(=N\O)C1CC2C=C(C#N)C1N(Cc1ccccc1)C2 (stereo not drawn) | -3 |
| CC/C(=C(\c1ccccc1)c1ccc(OCCN(C)C)cc1)c1ccccc1 | -3 |
| COc1ccccc1N=NC(C(=O)c1ccccc1)C(=O)c1ccccc1 | -25 |
| CC(O)C(O)C(O)C(/C=N\Nc1ccccc1)=N/Nc1ccccc1 (stereo not drawn) | 3 |
| COc1ccc(/C=C2\SC(=S)N(/C=C/c3nc4ccccc4[nH]c3=O)C2=O)cc1OC | 1 |
| N#CN=Nc1cc(Cl)c(N=NC#N)cc1Cl | 22 |
| Cc1ccc(S(=O)(=O)Oc2cc(Cl)c(Cl)cc2Cl)cc1 | 1 |
| c1ccc2c(c1)Oc1cccc3cccc-2c13 | 7 |
| O=C(c1ccc(Cl)cc1Cl)C(Cl)Cl | -10 |
| CC(C)C1=CCC2C(=C1)CCC1C(C)(C(=O)O)CCCC21C (stereo not drawn) (tested in a mixture with another compound) | 12 |

| SMILES | growth inhibition [%] |
| --- | --- |
| COc1cc(/C=C2\CCc3ccccc3C2=O)cc(OC)c1OC | -3 |
| CC(=O)[O][Bi]([c]1ccccc1)[c]1ccccc1 | 28 |
| S=C(N/N=C/c1ccccn1)Nc1ccc(Cl)cc1 | -5 |
| COc1cc(CC2CC(c3ccc4c(c3)OCO4)OC2=O)cc(OC)c1OC (stereo not drawn) | -4 |
| CNC1C(OC2C(OC3C(O)C(O)C(N=C(N)N)C(O)C3N=C(N)N)OC(C)C2(O)CO)OC(CO)C(O)C1O (stereo not drawn) | -2 |
| NNC(=O)CCc1ccc2ccc3ccccc3c2c1 | 6 |
| Oc1ccc2ccccc2c1C(c1ccc(Cl)cc1)c1c(O)ccc2ccccc12 | -41 |
| CCCCN(CCCC)CCSc1ccc(Cl)cc1 | -14 |
| CCC(C)COC(=O)c1ccc(N=Cc2ccc(C=Nc3ccc(C(=O)OCC(C)CC)cc3)cc2)cc1 (stereo not drawn) | 0 |
| CC1(C)C(=O)OC(n2cc(F)c(=O)[nH]c2=O)C1=O (stereo not drawn) | -14 |
| O=[N+]([O-])CC(SCc1ccccc1)c1ccc2c(c1)OCO2 (stereo not drawn) | 17 |
| COc1cc2c(cc1[N+](=O)[O-])C(=O)C(Br)(Br)CCC2 | 50 |
| OCC1OC(OCC(O)C(O)C(O)C(/C=N/Nc2ccccc2)=N/Nc2ccccc2)C(O)C(O)C1O (stereo not drawn) | -2 |
| COc1ccc(N=C2C(=O)Nc3ccc(Br)cc32)cc1 | 6 |
| Cn1c(=O)c2ccccc2c2ccccc21 | 8 |
| CC[n+]1ccc2c(C)c3[nH]c4ccc(O)cc4c3c(C)c2c1 | 0 |
| CC(=O)ON1C(=O)c2cccc3cccc(c23)C1=O | 61 |
| COc1ccc2ccc3ccccc3c2c1C=O | -6 |
| OC1CCCc2c1cc1ccc3cccc4ccc2c1c34 (stereo not drawn) | -16 |
